From PubChem
TRb SRC2 PPI: qHTS for Inhibitors of the Interaction of Thyroid Hormone Receptor and Steroid Receptor Coregulator 2; Thyroid hormone receptor beta (Homo sapiens), P10828; TRbeta-SRC2 peptide binding, fluorescence polarization; receptor liganded with 1 µM T3; Potency, µM (top dose mostly 106 µM), actives largely listed as inhibitors; hit rate 0.065% among 280,000; also: nearly all actives have a fitted effect of over 50% in size
Target sequence (P10828 whole entry, looked up): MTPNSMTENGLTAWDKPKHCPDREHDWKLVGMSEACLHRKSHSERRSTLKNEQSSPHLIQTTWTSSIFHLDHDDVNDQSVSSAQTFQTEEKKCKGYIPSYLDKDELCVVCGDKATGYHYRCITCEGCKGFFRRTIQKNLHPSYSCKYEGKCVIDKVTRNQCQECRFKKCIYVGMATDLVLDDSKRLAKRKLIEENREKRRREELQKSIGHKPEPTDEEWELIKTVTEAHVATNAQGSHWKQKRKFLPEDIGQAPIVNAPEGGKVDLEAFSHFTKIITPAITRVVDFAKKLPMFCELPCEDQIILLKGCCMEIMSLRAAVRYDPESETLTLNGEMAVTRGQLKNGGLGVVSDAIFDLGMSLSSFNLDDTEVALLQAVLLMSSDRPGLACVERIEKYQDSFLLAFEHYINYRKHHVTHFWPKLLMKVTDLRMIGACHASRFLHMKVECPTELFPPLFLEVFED
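Assay buffer: 20 mM Tris-HCl, 100 mM NaCl, 10% glycerol, 1 mM EDTA, 0.01% NP-40, 1 mM DTT, 1 uM T3, 5% DMSO; TRb LBD 0.6 uM, Texas Red SRC2 20 nM; FP after 5 hr.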
TexasRed fluor: Total Fluorescence Counterscreen for Inhibitors of the Interaction of Thyroid Hormone Receptor and Steroid Receptor Coregulator 2; hit rate 0.29% among 280,000; TRb/SRC2 Texas Red total fluorescence interference; Potency, µM (top dose mostly 106 µM); AID 1479, 2009; active = well fitted curve in either direction with a large enough effect; inconclusive = small, poorly fitted or top-dose-only effect
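Human TRβ ligand-binding domain (0.6 uM) and Texas Red SRC2 peptide (20 nM) in Tris buffer with 1 uM T3 and 5% DMSO were incubated with pinned compound for 5 hr at ambient temperature. Total fluorescence was computed as S + 2P (555/632 nm).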
ERG Ets-DNA blk: qHTS for Small Molecule Inhibitors of the ERG Ets/DNA interaction; Transcriptional regulator ERG (Homo sapiens), P11308; fluorescence polarization, His-ERG Ets domain / labelled DNA; Potency, µM (titrated, usually from 76.9 µM), most hits filed as inhibitors; hit rate 0.028% among 370,000; AID 624246, 2012; active = well fitted inhibition curve with a large enough effect in the polarisation, with a control signal flat; inconclusive = small, poorly fitted or top-dose-only effect, or effect the other way, or a change in a side signal; inactive = no such curve, though single readings can be large or run the other way; the % refers to the polarisation;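 also: polarization taken with two DNA probes labelled with fluorescein and Texas red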
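His-tagged ERG Ets domain (1 uM in the protein solution; 300mM KCl, 50mM Tris-HCl, 1mM EDTA, 1mM DTT, pH 7.5) received compound, then a probe mix of 5 nM fluorescein-DNA and 100nM Texas-615-DNA. Fluorescence polarization was read for both dyes.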
Anesthetic bind: qHTS Assay for Identification of Novel General Anesthetics. Ferritin light chain (Equus caballus), P02791. apoferritin/1-aminoanthracene competitive binding, fluorescence. Potency, µM (titrated, usually from 77.5 µM), hits mostly inhibitors. hit rate 0.074% among 350,000. AID 485281, 2010; also: nearly all actives have a fitted effect of over 20% in size
Target sequence (P02791 2-175 limits assumed): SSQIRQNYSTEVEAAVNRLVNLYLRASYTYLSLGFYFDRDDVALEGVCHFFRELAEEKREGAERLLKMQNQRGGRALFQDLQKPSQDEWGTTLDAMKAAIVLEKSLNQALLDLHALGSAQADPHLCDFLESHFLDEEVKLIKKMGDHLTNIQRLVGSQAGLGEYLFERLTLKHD
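Horse-spleen apoferritin (10 uM) was mixed with 50% saturated 1-aminoanthracene in PBS, exposed to compounds for 10 min at room temperature, and read for fluorescence (ex 380 nm, em 535 nm). Competitive displacement was fitted with a four-parameter Hill equation.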
GoLoco inh red: qHTS Assay for Inhibitors of RGS12 GoLoco Motif Activity (Red Fluorophore). AID 880, 2007. Potency, µM (titrated, usually from 61.6 µM), usual class: inhibitors. Gai1:RGS12 GoLoco peptide FP, rhodamine, 10 min. hit rate 0.44% among 230,000; active = well fitted inhibition curve with a large enough effect, not every such curve was filed as active; inactive = no such curve, though single readings can be large or run the other way; also: nearly all actives have a fitted effect of over 30% in size
Hits are given with their value; 0 = inactive; ? = inconclusive; - = no result given; [ ] = remark or other dose. Most compounds without a hit are left out; they make up all but 0.44% or so of the library. Unless noted, calls follow the shape of the dose curve; as a rule, active = well fitted curve in the direction sought with a large enough effect; inconclusive = small, poorly fitted or top-dose-only effect, or another doubt; inactive = no such curve, though single readings can be large; an effect the other way counts as inactive or inconclusive.

SMILES	TRb SRC2 PPI	TexasRed fluor	ERG Ets-DNA blk	Anesthetic bind	GoLoco inh red
Cn1nnnc1SCCCNCc1ccccc1OCc1ccccc1F	0	0	0	0	-
CCCCc1cc2c(cn1)=C(OC(=O)c1ccc(Cl)nc1)C(C)(OC(=O)CC)C(=O)C=2 (centres undefined)	0[11.2 µM]	0[11.2 µM]	-	-	0[14.2 µM]
CO[C@@H]1/C=C\O[C@]2(C)Oc3c(C)c(O)c4c(O)c(cc(O)c4c3C2=O)NC(=O)/C(C)=C\C=C/[C@H](C)[C@@H](O)[C@H](C)[C@H](O)C(C)[C@H](OC(C)=O)[C@@H]1C (some centres undefined)	-	-	-	-	0[14.2 µM]
CC1=CC(=O)c2c(O)ccc(O)c2C1=O	0	22µM[quencher]	-	0	25µM
O=c1oc(-c2ccc(C(F)(F)F)cc2)nn1Cc1cc(Cl)ccc1O	0	0	-	0	-
CCOc1cc(CNc2ccc(N(C)C)cc2)cc(Br)c1OCC(=O)NC(C)(C)C	39.8µM	44.7µM[fluorescent]	0	?	0
CC1CC(OCC(O)C[N+]2(C)CCOCC2)CC(C)(C)C1 (centres undefined)	0	0	0	0	2.24µM
COc1ccc(/C=N/N=C2/CC(C)(C)Cc3n[nH]c(=O)cc32)cc1	?	0	0	0	28.2µM
CN(C)c1ccc(NC(=O)c2ccc3nsnc3c2)cc1	0	0	0	0	13µM
CCOc1c(Cl)cc(Cl)cc1CNCCSc1nnnn1C	0	8.9µM[quencher]	0	0	-
O=C(O)c1cc(N=Nc2ccc(-c3ccc(N=Nc4ccc(O)c(C(=O)O)c4)cc3)cc2)ccc1O	?	28µM[quencher]	-	0	-
COc1cc(O)c2c(=O)c(O)c(-c3ccc(O)c(O)c3)oc2c1	0	50µM[quencher]	-	0	0
Cc1ccc2onc(CC(=O)N3CCN(c4cccc(Cl)c4)CC3)c2c1	0	25.1µM[quencher]	0	0	-
O=C(C1=C(O)C(=O)N(c2nccs2)C1c1ccccc1)c1cc2ccccc2o1 (centres undefined)	0	0	0	0	20µM
CCOc1ccc2nc(N3CCCC(C(=O)NCCc4ccc(Cl)cc4)C3)sc2c1 (centres undefined)	0	0	0	0	-
CCCCN(CC)c1nc(C)nc2c1c(C)c(C)n2-c1c(C)cc(C)cc1C	0	0	-	0	-
O=C(N/N=C/c1cccc(F)c1)c1cc(-c2ccco2)nc2ccccc12	0	32µM[quencher]	0	0	0
CC1CC(OCC(O)CN2CCOCC2)CC(C)(C)C1 (centres undefined)	0	0	0	0	0
O=c1c2c3c(sc2ncn1Cc1ccc(F)cc1)CCC3	0	0	0	25µM	0
COc1ccc(CCNC(=O)c2ccc3nc(-c4ccco4)c(-c4ccco4)nc3c2)cc1OC	?	11µM[quencher]	0	0	0
Cc1csc(=N)n1-c1ccc(Cl)cc1	0	0	-	11.2µM	0
CSCC[C@H](NC(=O)[C@H](CC(C)C)NC(=O)CNC(=O)[C@H](Cc1ccccc1)NC(=O)[C@H](Cc1ccccc1)NC(=O)[C@H](CCC(N)=O)NC(=O)[C@H](CCC(N)=O)NC(=O)[C@@H]1CCCN1C(=O)[C@H](CCCCN)NC(=O)[C@@H]1CCCN1C(=O)[C@@H](N)CCCN=C(N)N)C(N)=O	0	0	-	0	-
COc1ccc(CC(C)NS(=O)(=O)c2ccc3c(c2)CCN3S(C)(=O)=O)cc1OC (centres undefined)	0	7.1µM[quencher]	0	0	-
CC(C)c1ccc(NC(=O)CCS(=O)(=O)c2ccc(Br)s2)cc1	?	28µM[quencher]	0	0	-
CC(=O)/C=C/c1ccccc1O	0	0	0	0	0
SMILES	TRb SRC2 PPI	TexasRed fluor	ERG Ets-DNA blk	Anesthetic bind	GoLoco inh red
CC(=O)Nc1ccc(Oc2ccc([N+](=O)[O-])cc2Cl)cc1	0	0	0	16µM	0
[ClH+][Cu][ClH+].[Cu].[OH2+]c1ccc2ccccc2c1CN1CCCCC1.[OH2+]c1ccc2ccccc2c1CN1CCCCC1	-	-	-	-	0[14.2 µM]
Cc1cc(C)n2c(Nc3ccc(Cl)cc3)c(-c3ccsc3)nc2n1	0	1122µM[quencher]	0	0	-
Cc1ccc(N=Nc2c(O)ccc3ccccc23)c([N+](=O)[O-])c1	0	0	-	-	-
CC(C)N=c1cc2n(-c3ccc(Cl)cc3)c3ccccc3nc-2cc1Nc1ccc(Cl)cc1	0	0	?	0	10µM
O=C(COc1ccccc1O)c1cccs1	0	0	0	28.2µM	0
Cc1ccc(O)c(NC2=C(Cl)C(=O)N(Cc3ccccc3)C2=O)c1	0	0	0	22µM	0
Cc1ccc(C)c(NC(=O)C(Cc2ccccc2)N2Cc3ccccc3C2=O)c1 (centres undefined)	0	126µM[quencher]	0	0	-
COc1ccc([C@H]2OCC3C2CO[C@@H]3c2ccc(OC)c(OC)c2)cc1OC (some centres undefined)	0	0	-	0	-
COc1cccc2c1C(=O)c1c(O)c3c(c(O)c1C2=O)C[C@@](O)(C(=O)CO)C[C@H]3O[C@H]1C[C@@H](N)[C@H](O)[C@@H](C)O1.[W]	-	-	-	-	0[14.2 µM]
O=C(NCC1CCCO1)c1ccccc1 (centres undefined)	0	0	0	0	0
CCC(CC)NC(=O)COC(=O)c1cc(SC)ccc1Cl	0	0	12.6µM	0	0
O=C(O)CCCCCCCCCCC(=O)O	0	0	-	-	-
Cc1ccc(N(C)C(=O)CC(C)S(=O)(=O)c2ccc3c(c2)NC(=O)CO3)cc1 (centres undefined)	0	12.6µM[quencher]	0	0	-
Cc1cc(=O)n2[nH]c(-c3ccsc3-n3c(C)ccc3C)cc2n1	0	0	0	0	0
O=[N+]([O-])c1ccc(CSc2ncnc3c2ncn3C2OC(CO)C(O)C2O)cc1 (centres undefined)	0	0	-	-	0
CCN(Cc1cccc(S(=O)(=O)O)c1)c1ccc(C(=C2C=CC(=[N+](CC)Cc3cccc(S(=O)(=O)[O-])c3)C=C2)c2ccccc2)cc1	?	89.1µM[quencher]	-	-	-
Cc1cc(F)ccc1NC(=O)C(c1ccccc1)N1Cc2ccccc2C1=O (centres undefined)	0	0	0	0	-
CC(/C=C/C(=O)NO)=C\[C@@H](C)C(=O)c1ccc(N(C)C)cc1	0	0	-	?	0
CCc1n[nH]c(=S)n1/N=C/c1ccc2c(c1)OCO2	0	0	0	?	0
CC(Sc1nc(=O)cc(N)n1CCc1ccccc1)C(=O)Nc1ccc(Cl)cc1 (centres undefined)	0	0	0	0	-
O=c1[nH]c2ccccc2n1CCC1CCCCC1	0	0	0	28µM	0
CC(C)OB(OC(C)C)OC(C)C	0	0	-	-	-
NC(C(=O)O)(c1ccc(P(=O)(O)O)cc1)C1CC1 (centres undefined)	0	0	-	0	0
Cc1ncc([N+](=O)[O-])n1CCOC(=O)NC(Nc1ccc(F)cc1)C(Cl)(Cl)Cl (centres undefined)	0	0	0	0	0
Cc1cc(C)c2c(=O)cc(C(=O)Nc3ccc(S(=O)(=O)Nc4onc(C)c4C)cc3)oc2c1	0	126µM[quencher]	0	0	-
Cn1nnnc1SCCNCc1ccccc1OCc1ccccc1F	0	10µM[quencher]	0	0	-
Cc1ccc(C)c(N2CCN(C(=O)CS(=O)(=O)c3cccc4nsnc34)CC2)c1	0	0.0355µM[quencher]	0	0	-
CC/C(=C/c1sc2ccc(C)cc2[n+]1CCO)SC	0	0	0	0	0
